Assay results reported in PubChem BioAssay (EPA / NIEHS).
The source made the active and inactive calls. How the source made its calls: active means hit-call score of the fitted dose curve at least 0.9, where 1 is the maximum; inactive means score below 0.9.

Read-out: Transforming Growth Factor (TGFB1), TGFB1 (gene 7040)
Test: LTEA_HepaRG_TGFB1: Life Technologies and Expression Analysis (LTEA) Assay for Transforming Growth Factor (TGFB1) Transporter using HepaRG (AID 2283533)
Conditions: mRNA level, 48 h; actives raise or lower the signal
Protocol: LTEA_HepaRG is a cell based, multiplexed-readout assay that uses HepaRG, a human liver cell line, with measurements taken at 48 hours after chemical dosing on a 96-well plate.LTEA_HepaRG_TGFB1 is one of 102 assay component(s) measured in the LTEA HepaRG cell culture assay. It is a marker of Cell proliferation, survival, death.Data from the assay component LTEA_HepaRG_TGFB1 was analyzed into 1 endpoint. This assay endpoint, LTEA_HepaRG_TGFB1, was analyzed with bidirectional fitting relative to DMSO as the negative control and baseline of activity. Using a type of inducible reporter, measures of mRNA induction for gain or loss-of-signal activity can be used to understand regulation of transcription factor activity. To generalize the intended target to other relatable targets, this assay endpoint is annotated to the growth factor intended target family, where the subfamily is transforming growth factor beta.
A total of 1060 chemcials from the ToxCast library were tested in eight-point concentration-response experiments. Cell culture and cytotoxicity assays were conducted at Thermo Fisher Scientific's Custom Services facility (Madison, WI). A single lot of human HepaRG cells (Thermo Fisher Scientific, Frederick, MD) was used for the cell culture experiments. 96-well format collagen type I coated plates of human HepaRG cells were prepared using established methods. Briefly, cryopreserved HepaRG cells were thawed, plated at a density of approximately 100,000 cells/well in HepaRG Thaw, Plate, and General Purpose media (HPRG770, Thermo Fisher Scientific), and incubated for 48 hours. 0.5% DMSO was selected as vehicle control to balance the requisite need of DMSO in HepaRG cultures to maintain differentiation (for example, baseline metabolism, proportions of hepatocytes vs. cholangiocytes), while enabling further hepatic receptor pathway activation (for example, PXR and CAR) in response to chemical exposure. 48 hours after plating, the culture medium was replaced with HepaRG Serum-Free Incudtion Media. Cells were exposed to each test chemical in duplicate and maintained in CO2 incubators for another 48 hours. Chemical plates were thawed to room temperature and 200x concentrations of treatment groups were prepared. 8-point conentration-reponse curves were made with the highest exposure at 100 uM, followed by half-log dilutions, all in 0.5% DMSO. Each test plate contained variouse controls, induction positive controls (1mM phenobarbital), cytotoxicity positive controls ([…] aflatoxin B1), vehicle controls (0.5% DMSO), and total lysis controls (0.5% DMSO). Cell morphology images were taken using an Essen IncuCyte FLR automated microscope, with six 96-well plates imaged in about 24 minutes. Images were captured and exported and JPEG files. Spent culture media was transfered to black-well plates for the LDH assay, and remaining media was sorted at -80 C for later use. Cells were treated with RLT buffer and frozen until shipped for gene expression analysis. Total RNA was isolated from the cell suspension in 75 uL of Buffer RLT (Qiagen, Germantown, MD 20874) by Quintiles/Expression Analysis (Durham, NC) using a custom isolation procedure. Total RNA from each plate well was transferred to a preamplification plate. Fluidigm's 96.96 Dynamic ArrayTM (Fluidigm, Amsterdam, the Netherlands) technology was used for gene expression analyses by quantitative reverse transcription polymerase chain reaction (qRT-PCR, performed by Quintiles/Expression Analysis, Durham, NC)89. Standard TaqManTM Assays (Applied Biosystems/ThermoFisher Scientific, Foster City, CA) were used to assess the expression of 93 genes selected based on their selectivity and sensitivity to important hepatic receptors known to be modulated by environmental chemicals; importance in human hepatocyte functionality; and hepatotoxicity. […]

Row | SMILES | outcome | AC50
1 | CCCCN(CCCC)N=O | inactive | 
2 | O=P1(N(CCCl)CCCl)NCCCO1 (stereo not given) | inactive | 
3 | CCOP(=S)(OCC)SCSCC | inactive | 
4 | c1ccc(OP(Oc2ccccc2)Oc2ccccc2)cc1 | inactive | 
5 | Cc1ccc(O)cc1C | inactive | 
6 | Nc1cc2c3c(c1)C(c1ccccc1)=N[C@@H](NC(=O)c1cccnc1)C(=O)N3CC2 | inactive | 
7 | ClC1=C(Cl)C2(Cl)C3C(Cl)C(Cl)CC3C1(Cl)C2(Cl)Cl (stereo not given) |  | 77 µM (active)
8 | O=C(O)C1C(C(=O)O)C2(Cl)C(Cl)=C(Cl)C1(Cl)C2(Cl)Cl (stereo not given) | inactive | 
9 | O=C(O)C(Cl)Cl | inactive | 
10 | CCOc1ccc(C(C)(C)COCc2cccc(Oc3ccccc3)c2)cc1 | inactive | 
11 | Cc1ccc([N+](=O)[O-])cc1C | inactive | 
12 | CCOC(=O)c1ccccc1C(=O)OCC | inactive | 
13 | Nc1ccc(Cl)cc1 | inactive | 
14 | CC(C)(C)OOC(C)(C)C | inactive | 
15 | O=[N+]([O-])c1ccccc1 | inactive | 
16 | Nc1ccc2ccccc2c1 | inactive | 
17 | c1cc2c3c(cccc3c1)CC2 | inactive | 
18 | [N-]=[N+]=[N-] | inactive | 
19 | CCN(CC)c1ccccc1 | inactive | 
20 | CC(C)(C)c1ccc(O)cc1 | inactive | 

Row | SMILES | outcome | AC50
21 | O=[N+]([O-])c1ccc(Cl)c(Cl)c1 | inactive | 
22 | CC(Cc1ccc(OCC(=O)O)cc1)NCC(O)c1csc(C(F)(F)F)n1 (stereo not given) | inactive | 
23 | COCCOCCO | inactive | 
24 | ClC(Cl)(Cl)c1ccccc1 | inactive | 
25 | CN(C)C(=O)Cl | inactive | 
26 | Cc1cccc(N)c1 | inactive | 
27 | CCC1(c2ccccc2)C(=O)N=C(O)NC1=O (stereo not given) | inactive | 
28 | c1ccc2c(c1)Nc1ccccc1S2 | inactive | 
29 | CCCCCCCc1ccc(O)cc1 | inactive | 
30 | CCCCc1ccccc1 | inactive | 
31 | CCNc1nc(Cl)nc(NC(C)(C)C)n1 | inactive | 
32 | c1nc[nH]n1 |  | 12.4 µM (active)
33 | CCCN(CCC)c1c([N+](=O)[O-])cc(C(C)C)cc1[N+](=O)[O-] | inactive | 
34 | OCC1CO1 (stereo not given) | inactive | 
35 | CCOP(=S)(Oc1ccc([N+](=O)[O-])cc1)c1ccccc1 (stereo not given) | inactive | 
36 | CC(Cl)(Cl)C(=O)O | inactive | 
37 | O=P(Oc1ccccc1)(Oc1ccccc1)Oc1ccccc1 |  | 77.5 µM (active)
38 | CSC(C)(C)C=NO | inactive | 
39 | CCCCN(CCCC)SN(C)C(=O)Oc1cccc2c1OC(C)(C)C2 | inactive | 
40 | CCC(C)(C)c1ccc(O)cc1 | inactive | 
